Assay results as given in the supplement of paper PMC3334620.
The full ranking holds about 33,000 sequences; the median of “E-score (-0.5 to 0.5)” is about -0.021, and the highest 2% start at about 0.32. Many of the other results were omitted from the sample, so the highest values are more common in it than they were.

These sequences were tested against T1, Zap1 (UniProt P47043) (assay: PBM E-score (8-mer binding enrichment) (E-score (-0.5 to 0.5)); higher = stronger / more preferred TF binding). Details: protein concentration: 200 nM; construct: GST-full length.
T1 sequence: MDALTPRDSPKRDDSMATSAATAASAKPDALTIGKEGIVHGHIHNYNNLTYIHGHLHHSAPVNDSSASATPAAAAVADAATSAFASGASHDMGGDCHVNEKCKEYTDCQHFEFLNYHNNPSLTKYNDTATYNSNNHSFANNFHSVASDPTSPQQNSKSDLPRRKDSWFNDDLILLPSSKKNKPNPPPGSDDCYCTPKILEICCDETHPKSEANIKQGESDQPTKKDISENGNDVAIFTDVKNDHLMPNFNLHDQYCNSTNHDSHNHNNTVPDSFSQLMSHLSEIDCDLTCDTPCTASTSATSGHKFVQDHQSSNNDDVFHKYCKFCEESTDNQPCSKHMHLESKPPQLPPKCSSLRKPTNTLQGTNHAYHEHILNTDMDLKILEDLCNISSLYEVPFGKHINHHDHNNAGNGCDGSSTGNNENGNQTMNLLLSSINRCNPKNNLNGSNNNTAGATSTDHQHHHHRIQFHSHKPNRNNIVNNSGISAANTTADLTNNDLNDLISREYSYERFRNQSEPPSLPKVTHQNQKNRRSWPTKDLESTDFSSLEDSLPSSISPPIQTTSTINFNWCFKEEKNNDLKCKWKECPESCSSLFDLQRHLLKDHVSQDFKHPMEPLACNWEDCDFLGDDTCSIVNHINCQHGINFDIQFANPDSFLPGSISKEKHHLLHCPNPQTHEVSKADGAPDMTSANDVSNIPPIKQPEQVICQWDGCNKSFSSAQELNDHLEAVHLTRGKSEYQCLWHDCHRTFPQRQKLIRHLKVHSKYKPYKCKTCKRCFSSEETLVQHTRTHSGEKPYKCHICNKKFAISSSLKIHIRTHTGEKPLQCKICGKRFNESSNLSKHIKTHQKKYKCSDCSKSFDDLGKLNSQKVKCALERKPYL
In short: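 Universal all-10-mer Agilent arrays, double-stranded by primer extension on fresh or once-stripped slides, were probed with about 100-200 nM GST-tagged yeast transcription factors made by PURExpress. Fluorescent anti-GST detected bound protein, and masliner normalised the scans. E-scores from the Universal PBM Analysis Suite were given to each ungapped eight-base word pooled with its reverse complement.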

Sequence | PBM E-score
ACAACCGA | 0.234
CTGGTGAC | -0.0173
CACCGCGA | 0.0268
AGACTGGG | -0.141
ACTATAGT | 0.197
CAGATTAC | 0.0563
CCAAAACC | 0.331
CGAGGTCA | 0.357
GTTACCAA | 0.362
ATGGTGCA | 0.0684
CATGACCC | 0.38
GGGTAAAC | 0.194
ACAACCCA | 0.286
ACTGGCTA | -0.0583
AACCCTCG | 0.292
GGATACAA | 0.0969
AGCAGCCG | 0.0213
CCCCTTAG | 0.107
GCTTTGCC | -0.379
GGTAGACA | -0.0227
CTTAAGGA | 0.119
CCCCCCAA | -0.371

Sequence | PBM E-score
AGCTCTTG | -0.246
GGTTTGTA | 0.119
GTGCGCCA | -0.175
ATAGGGTG | 0.214
AGTTACCA | 0.263
AACCCCAT | 0.359
CGTGACCA | 0.35
AGGGTTGA | 0.271
GTGACCAA | 0.305
CCGTAACG | 0.0821
ATAAACCA | 0.121
GACCCTAA | 0.433
CCCTTTAA | 0.286
CTGACCCC | 0.12
GGAACCAA | 0.159
ATCTTATG | -0.00019
GAGCGTAC | -0.162
CTAGTTCA | -0.00273
GCTCTCTA | -0.246
CTTGACCC | 0.311
AGGATTAA | -0.0423
GAACCCCA | 0.291

Sequence | PBM E-score
AGGTTGTC | 0.242
ACGGTACT | 0.0886
TCTGAGAA | -0.0814
AACCGCAG | 0.126
GGATCCCC | -0.152
GAGTAACC | 0.399
CAGTAACC | 0.44
GCCCTAGC | -0.148
CTCCACGC | -0.241
CCGTCCCA | -0.0821
ATCCAGTC | -0.137
ACTACCTC | 0.356
CAGTACCG | 0.104
GGTAATAC | 0.248
ACCTTGAG | 0.354
GTCGATGA | -0.149
ACTGCACT | -0.149
AATGACCC | 0.3
AAGGGGGA | -0.245
ACCCGAAA | 0.328
GGGGTGAC | 0.337
AGGGTAAA | 0.235

Sequence | PBM E-score
CACCGCGG | 0.176
CGTCCATA | 0.125
CCTTGACG | 0.115
GCCAGAAC | -0.226
GACGGTTA | 0.305
ACCTCTAG | 0.411
AATGACCG | 0.216
GAGCTTAA | -0.0983
CAACTAAC | 0.21
GACAGTCA | -0.217
AAGGGTGG | 0.19
AGGTGACC | 0.393
ACTGTGGG | -0.145
AAACGTAG | -0.0378
CTGCGCAG | -0.325
CGGTAGTA | 0.107
AAGGTCGC | 0.193
ACCCTAGG | 0.428
CAGTACTA | 0.164
CCAATGCA | -0.0366
